The nature of experiment [1]: qHTS assay to identify small molecule agonists of the peroxisome proliferator-activated receptor delta (PPARd) signaling pathway - cell viability counter screen (AID 743211). Further: nearly all actives have a fitted effect of over 55% in size. Further: potency means the concentration at half of the fitted maximal effect. The gist of the method: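 PPARd-bla HEK293H cells (UAS-beta-lactamase reporter) were treated with compounds for 17 h at 37 C. Viability was then read in the same wells by CellTiter-Glo luminescence after 30 min at room temperature.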

The target of experiment [2] is Peroxisome proliferator-activated receptor delta (Homo sapiens) (UniProt Q03181). Description: qHTS assay to identify small molecule agonists of the peroxisome proliferator-activated receptor delta (PPARd) signaling pathway (AID 743212; calls by dose curve). The gist of the method:
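Beta-lactamase reporter readout: a ratiometric FRET signal from the LiveBLAzer substrate after 2 h at room temperature. Compound exposure at 37 °C in PPARδ-bla HEK293H cells driven by an upstream activator sequence.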
On the technique in general: Quantitative high-throughput screening tests each substance at several concentrations.

Experiment [3] has as its target Bile acid receptor (Homo sapiens) (UniProt Q96RI1). Description: qHTS assay to identify small molecule antagonists of the farnesoid-X-receptor (FXR) signaling pathway (AID 743217; active means well fitted inhibition curve with a large enough effect in the signal ratio in the repeat runs, not every such curve was filed as active; the % refers to the signal ratio). Put shortly: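 FRET fluorescence after 2 h room-temperature LiveBLAzer loading gives the readout. Prior step: FXR-bla HEK 293T cells, seeded and incubated 5 h, received test compounds plus 50 uM final CDCA for 16 h at 37 °C.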

The target is the same in experiment [4]. Description: qHTS assay to identify small molecule agonists of the farnesoid-X-receptor (FXR) signaling pathway (AID 743220; active means well fitted activation curve with a large enough effect in the signal ratio in the repeat runs, not every such curve was filed as active; the % refers to the signal ratio). Put shortly:
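FXR-UAS-bla HEK 293T cells carrying a UAS-driven beta-lactamase reporter were plated for 5 h at 37C/5% CO2, then exposed to DMSO-dissolved Tox21 10K compounds for 16 h at 37C. A LiveBLAzer B/G FRET substrate was loaded for 2 h at room temperature before fluorescence reading.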

Experiment [5] is described as follows: qHTS assay to identify small molecule antagonists of the farnesoid-X-receptor (FXR) signaling pathway - cell viability counter screen (AID 743221; active means well fitted cell-killing curve with a large enough effect in the repeat runs, not every such curve was filed as active; further: nearly all actives have a fitted effect of over 50% in size; further: potency means the concentration at half of the fitted maximal effect). Put shortly: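 FXR-UAS-bla HEK 293T cells were treated with test compounds plus chenodeoxycholic acid (50 uM final) for 16 h at 37 C. Cell viability in the same wells was then read as CellTiter-Glo luminescence after 30 min at room temperature.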

For experiment [6], the target named is Vitamin D3 receptor (Homo sapiens) (UniProt P11473). Nature of the experiment: qHTS assay to identify small molecule antagonists of the vitamin D receptor (VDR) signaling pathway (AID 743223; active means well fitted inhibition curve with a large enough effect in the signal ratio in the repeat runs, not every such curve was filed as active; the % refers to the signal ratio). Put shortly: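 VDR-bla cells were plated, incubated 4 h at 37C, then given compound and 1alpha,25-dihydroxyvitamin D3 (3 nM final). After 16 h at 37C, LiveBLAzer B/G FRET substrate was added for 2 h at room temperature and fluorescence read.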

Experiment [7] can be described thus: qHTS assay to identify small molecule antagonists of the peroxisome proliferator-activated receptor delta (PPARd) signaling pathway - cell viability counter screen (AID 743213). Further: nearly all actives have a fitted effect of over 50% in size. Further: potency means the concentration at half of the fitted maximal effect. Put shortly:
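Luminescence from CellTiter-Glo, added after the bla read and incubated 30 min at room temperature, gives viability of HEK293H PPARd-bla cells exposed to compounds for 17 h at 37 C with 300 nM L165041.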

Experiment [8] in a line: qHTS assay to identify small molecule agonists of the farnesoid-X-receptor (FXR) signaling pathway - cell viability counter screen (AID 743218). Further: nearly all actives have a fitted effect of over 45% in size. Further: potency means the concentration at half of the fitted maximal effect. The gist of the method:
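Readout: CellTiter-Glo luminescence, 30 min RT, multiplexed after the FXR-bla FRET reading. HEK 293T FXR-UAS-bla cells received compound 5 h post-plating and were incubated 16 h at 37 C.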

Experiment [9] addresses Peroxisome proliferator-activated receptor delta (Homo sapiens) (UniProt Q03181). Description: qHTS assay to identify small molecule antagonists of the peroxisome proliferator-activated receptor delta (PPARd) signaling pathway (AID 743215; active means well fitted inhibition curve with a large enough effect in the signal ratio in the repeat runs, not every such curve was filed as active; the % refers to the signal ratio;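 further: cells stimulated with agonist L165041 at 300 nM final during compound exposure; series mostly up to about 62 µM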). The gist of the method:
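Fluorescence from cleaved LiveBLAzer B/G FRET substrate (2 h, room temperature) reports PPARd-driven beta-lactamase in HEK293H UAS-bla cells. Cells had been treated 17 h at 37 C with compound plus 300 nM final L165041.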

Experiment [10] deals with Vitamin D3 receptor (Homo sapiens) (UniProt P11473). Description: qHTS assay to identify small molecule agonists of the vitamin D receptor (VDR) signaling pathway (AID 743222; calls by dose curve). Put shortly:
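Following 4 h attachment at 37C, VDR-bla cells (2,000 per well) received DMSO-dissolved compounds or controls. After 16 h incubation, LiveBLAzer B/G FRET substrate was added and fluorescence read 2 h later at room temperature.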

Where “and” joins values, the source holds several entries; their conditions need not be identical. Equal values may be shown once. Results filed as inconclusive are left out. Unmarked numbers belong to inactive results. Calls of active or inactive are those of the source. Unless noted, the call rests on the fitted dose curve; in most records, active means well fitted curve in the direction sought with a large enough effect in the repeat runs; inconclusive means weak or mixed curves; inactive means no such curve, though single readings can be large; an effect the other way counts as inactive or inconclusive.

Peroxisome proliferator-activated receptor delta (Homo sapiens), sequence (Q03181 whole entry, looked up): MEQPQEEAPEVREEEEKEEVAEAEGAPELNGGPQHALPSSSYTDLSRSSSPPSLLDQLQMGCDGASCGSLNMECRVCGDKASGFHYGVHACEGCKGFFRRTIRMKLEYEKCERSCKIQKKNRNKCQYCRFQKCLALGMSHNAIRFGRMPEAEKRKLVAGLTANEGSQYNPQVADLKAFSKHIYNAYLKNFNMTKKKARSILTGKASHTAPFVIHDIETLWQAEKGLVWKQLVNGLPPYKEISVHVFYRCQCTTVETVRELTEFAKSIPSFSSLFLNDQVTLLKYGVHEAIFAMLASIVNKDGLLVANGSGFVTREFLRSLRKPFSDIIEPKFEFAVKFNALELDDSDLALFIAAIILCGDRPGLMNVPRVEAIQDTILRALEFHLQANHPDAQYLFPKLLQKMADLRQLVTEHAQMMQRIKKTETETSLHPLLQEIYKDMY
Vitamin D3 receptor (Homo sapiens), sequence (P11473 whole entry, looked up): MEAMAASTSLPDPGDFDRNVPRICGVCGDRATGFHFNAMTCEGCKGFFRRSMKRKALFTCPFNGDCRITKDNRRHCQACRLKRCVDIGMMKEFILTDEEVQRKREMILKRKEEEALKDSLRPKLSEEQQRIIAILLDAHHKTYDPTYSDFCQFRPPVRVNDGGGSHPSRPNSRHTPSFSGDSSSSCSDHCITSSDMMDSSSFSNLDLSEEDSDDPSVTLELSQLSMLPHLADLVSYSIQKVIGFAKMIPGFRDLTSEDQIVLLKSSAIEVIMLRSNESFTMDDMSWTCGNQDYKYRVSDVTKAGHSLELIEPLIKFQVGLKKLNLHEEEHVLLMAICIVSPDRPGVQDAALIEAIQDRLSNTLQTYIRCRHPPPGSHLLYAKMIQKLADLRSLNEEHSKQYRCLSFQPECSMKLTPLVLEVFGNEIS
Bile acid receptor (Homo sapiens), sequence (Q96RI1 whole entry, looked up): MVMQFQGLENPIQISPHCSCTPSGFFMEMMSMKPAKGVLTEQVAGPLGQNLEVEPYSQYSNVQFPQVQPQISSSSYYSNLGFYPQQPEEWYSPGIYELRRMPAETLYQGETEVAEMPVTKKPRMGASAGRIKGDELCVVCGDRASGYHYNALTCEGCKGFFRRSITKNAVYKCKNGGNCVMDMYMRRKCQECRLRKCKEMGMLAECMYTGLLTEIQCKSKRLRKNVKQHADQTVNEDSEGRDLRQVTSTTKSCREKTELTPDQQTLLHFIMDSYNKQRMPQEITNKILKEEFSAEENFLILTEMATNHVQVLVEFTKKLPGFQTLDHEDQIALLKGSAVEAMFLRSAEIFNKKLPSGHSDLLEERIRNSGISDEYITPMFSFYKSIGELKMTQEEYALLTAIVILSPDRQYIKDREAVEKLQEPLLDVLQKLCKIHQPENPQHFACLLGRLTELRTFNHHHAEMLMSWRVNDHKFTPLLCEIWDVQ

For `COC(=O)NN`, the Potency entry in experiment [1] and in experiment [5] was “inactive” in each case. The compound was called inactive in experiment [2], in experiment [3], in experiment [4] and in experiment [6].

Regarding `COC(=O)[C@@H](N)Cc1ccc(O)c(O)c1`, the Potency entry in experiment [1], in experiment [7], in experiment [8] and in [5] was “inactive” throughout.

For `Cc1cnc(NS(=O)(=O)c2ccc(N)cc2)nc1`, the Potency entry in [1], in [9], in experiment [8] and in experiment [5] was “inactive” in each case. Besides, the compound was called inactive in [2] and in [6].

As to `Cc1nc2c([nH]1)c(=O)n(C)c(=O)n2Cc1ccco1`, the Potency result in experiment [1], in [7] and in experiment [8] was “inactive” each time. In addition, the compound was called inactive in [3], in [4], in experiment [10] and in experiment [6].

Consider `CCOC(=O)c1c(C)n(C)c2ccc(O)cc12`, for which the Potency result in experiment [1], in experiment [7] and in experiment [8] was “inactive” in each case. For the same compound, the outcome in experiment [3], in experiment [4], in experiment [10] and in experiment [6] was inactive.

Take `CC(C)c1cc2c(cc1S(=O)(=O)O)[C@@]1(C)CCC[C@@](C)(C(=O)O)[C@@H]1CC2`: the Potency result in experiment [1] and in experiment [8] was “inactive” each time. Also, the outcome in [2] and in [6] was inactive.

For the compound `Cc1cc2c(cc1S(N)(=O)=O)S(=O)(=O)CCC2`, the Potency entry in experiment [1], in experiment [7], in experiment [9], in experiment [8] and in experiment [5] was “inactive” throughout. In [3], the compound was classed as inactive.

In the case of `Brc1c(NC2=NCCN2)ccc2nccnc12`, the Potency entry in [1], in experiment [7], in experiment [8] and in experiment [5] was “inactive” each time. Moreover, the compound was called inactive in experiment [10] and in experiment [6].

For `CN(C)CCCN1c2ccccc2CCc2ccc(Cl)cc21`, the Potency in experiment [1] was 38.9 µM (active) and 29.8 µM (active); in [7] it was 21.9 µM (active) and 13.3 µM (active); in experiment [8], 24.5 µM (active); in [5], 49 µM (active). Further, in [10], the call was inactive.

As to `CCN1CCC[C@H]1CNC(=O)c1cc(S(N)(=O)=O)ccc1OC`, the Potency entry in [1], in experiment [7], in [8] and in experiment [5] was “inactive” in each case. For the same compound, the outcome in experiment [10] and in experiment [6] was inactive.

For `Cc1sccc1Br`, the Potency entry in [1], in experiment [7] and in experiment [8] was “inactive” in each case. Moreover, the outcome in experiment [3], in experiment [4], in experiment [10] and in [6] was inactive.

As to `CCOC(=O)CC(C)=O`, the Potency entry in experiment [1], in experiment [7], in [8] and in [5] was “inactive” in each case.

`CCN(Cc1ccncc1)C(=O)C(CO)c1ccccc1` (stereo unspecified): the Potency result in experiment [1], in [7], in experiment [8] and in [5] was “inactive” in each case. In addition, the compound was called inactive in [6].

As to `C/C=C(\C)C#N`, the Potency entry in [1], in experiment [8] and in experiment [5] was “inactive” in each case. The outcome in [2] and in [6] was inactive.

As for `CC(=O)Nc1ccc(S(N)(=O)=O)cc1`, the Potency result in [1], in experiment [8] and in experiment [5] was “inactive” each time. Also, the outcome in [2], in experiment [3], in [4] and in [10] was inactive.

In the case of `Nc1ccc(S(=O)(=O)Nc2ccnn2-c2ccccc2)cc1`, the Potency result in experiment [1], in experiment [7], in [8] and in experiment [5] was “inactive” throughout. For the same compound, the result in experiment [3], in experiment [4] and in [6] was inactive.

Turning to `CC(C)(O)C(=O)c1ccccc1`, the Potency entry in [1] and in experiment [8] was “inactive” throughout. Further, the compound was called inactive in experiment [2], in experiment [3] and in experiment [4].

Turning to `Oc1ccc(C2CNCCc3c2cc(O)c(O)c3Cl)cc1` (stereo unspecified), the Potency entry in experiment [1], in [7], in experiment [8] and in experiment [5] was “inactive” each time. Further, the call in experiment [10] and in [6] was inactive.

Consider `COc1nc(N)nc2c1ncn2[C@@H]1O[C@H](CO)[C@@H](O)[C@@H]1O`, for which the Potency result in experiment [1] and in experiment [8] was “inactive” throughout. Also, the compound was called inactive in experiment [10] and in [6].

With `CC(=O)CC(C)C`, the compound was called inactive in experiment [2], in experiment [3], in experiment [4], in experiment [10] and in experiment [6]. Moreover, the Potency entry in [7], in experiment [9], in [8] and in [5] was “inactive” throughout.

Turning to `N[C@H]1CN(c2c(F)cc3c(=O)c(C(=O)O)cn(C4C[C@H]4F)c3c2Cl)CC12CC2` (stereo partly specified), the Potency entry in experiment [1], in experiment [8] and in experiment [5] was “inactive” in each case. Further, the outcome in experiment [10] was inactive.

Take `CCc1ccc(O)c(OC)c1`: the Potency entry in [1], in experiment [9], in experiment [8] and in [5] was “inactive” in each case. For the same compound, the compound was classed as inactive in [3] and in experiment [4].

The record behind these values is PubChem BioAssay (Tox21).
